Tau fibril ThT – inhibitors of human tau fibril formation, thioflavin T binding | P10636 | recombinant tau K18 P301L, heparin-induced fibrillization, ThT fluorescence | Potency, µM (top dose mostly 57.4 µM), without a hit: at the highest dose activity, negative = inhibition, hits mostly inhibitors | 270,000 compounds, 2.1% hits | AID 1460; note: potency is the fitted concentration of half-maximal effect; nearly all actives have a fitted effect of over 55% in size
Target sequence (P10636 561-689 P618L limits assumed): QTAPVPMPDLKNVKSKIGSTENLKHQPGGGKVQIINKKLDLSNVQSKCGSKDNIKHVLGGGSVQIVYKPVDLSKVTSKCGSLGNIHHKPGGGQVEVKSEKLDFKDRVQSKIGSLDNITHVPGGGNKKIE
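Heparin-induced (20 uM) aggregation of recombinant human K18 P301L tau, 15 uM unlabeled with 0.24 uM labeled, pH 7 acetate buffer, 6 hr at 37 C with compound. Fibrils quantified by 30 uM ThT fluorescence after 1 hr ambient incubation.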
Tau fluor counter – counter-screen for tau fibril formation inhibitors; tau K18 P301L Alexa594 fluorescence, heparin fibrillization; Potency, µM (series often up to 57.7 µM), inactives show at the highest dose activity change, negative = decrease; 280,000 compounds, 0.93% hits; AID 1463; note: potency is the fitted concentration of half-maximal effect; nearly all actives have a fitted effect of over 55% in size
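Human tau K18 P301L (15 uM unlabeled, 0.24 uM Alexa 594-labeled) in 100 mM sodium acetate pH 7 with 20 uM heparin, 6 hr at 37 C. ThT 30 uM added, 1 hr ambient; Alexa 594 FP and total fluorescence read at 555/632 nm.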
Tau FP inhib – blocks human tau fibril formation measured by polarization. K18 P301L tau heparin fibrillization, Alexa594 FP, 6 h. Potency, µM (series often up to 57.7 µM), for the others: at the top dose activity, negative = inhibition, hits mostly inhibitors. 280,000 compounds, 0.39% hits. AID 1468; note: potency is the fitted concentration of half-maximal effect; nearly all actives have a fitted effect of over 55% in size
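Human K18 P301L fragment (15 uM unlabeled plus 0.24 uM Alexa 594-labeled) in 100 mM sodium acetate pH 7 with compound, aggregation induced by 20 uM heparin for 6 hr at 37 C. ThT (30 uM) added for 1 hr, then Alexa 594 FP read.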
FBPA coupling cs – counter-screen for Giardia aldolase inhibitors: coupling enzyme system | coupling enzyme system counterscreen, AmpLite Red fluorescence | activity change, negative = inhibition, % at 58.2 µM, hits read low | 290,000 compounds, 0.67% hits; in the data active = activity change below about -30%
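Counterscreen lacking aldolase: glyceraldehyde-3-phosphate coupling-enzyme reagent preincubated 10 min at RT with compound (at 57.5 uM final), then substrate/coupling system with AmpLite Red added; fluorescence read at 525/598 nm after 20 min RT.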
Sfp inh – Sfp phosphopantetheinyl transferase inhibition. Q9F4F7. Biochemical Sfp PPTase activity, qHTS. Potency, µM, inactives show largest response in the series, negative = inhibition, most hits filed as inhibitors. 310,000 compounds, 3.5% hits. AID 1490;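 note: the enzyme is Sfp with the accession as filed and its product quenches rhodamine fluorescence; potency is the fitted concentration of half-maximal effect; 0% = enzyme reaction without inhibitor and -100% = no enzyme wells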
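Reaction rates are the 30-min fluorescence difference (ex 525, em 598 nm) in wells containing 15 nM Sfp, 5 uM rhodamine-CoA and 12.5 uM BHQ-2-YbbR at pH 7.6 with 10 mM MgCl2.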
* marks the source's active call; other numbers are inactive results; [ ] = remark or other dose. Most compounds without a hit are left out; they make up all but 5.2% or so of the library. Unless noted, calls come from the whole dose curve; as a rule, active = well fitted curve in the direction sought with a large enough effect; inconclusive = small, poorly fitted or top-dose-only effect, or another doubt; inactive = no such curve, though single readings can be large; an effect the other way counts as inactive or inconclusive. Unless noted, % is set by controls: 0 for no effect and ±100 for the full control effect.

Screening CC1O[C@@H](O[C@@H]2C(O)C[C@H](O[C@@H]3C(O)C[C@@H](OC4CC[C@@]5(C)C6CC[C@]7(C)C(C8=CC(=O)OC8)CC[C@@]7(O)C6CC[C@@H]5C4)OC3C)OC2C)CC(O)[C@H]1O (some centres undefined) returned Tau fibril ThT -22%, Tau fluor counter -8%, Tau FP inhib 3%, FBPA coupling cs 1 and Sfp inh 2%.
Screening Cc1ccsc1/C=C1\C(=O)NC(=S)N(C)C1=O returned FBPA coupling cs 3 and Sfp inh 20µM*.
CCOC(=O)N(C)C(=O)CSP(=S)(OCC)OCC was read as FBPA coupling cs 0 and Sfp inh inconclusive.
For O=C1NC(=O)C(=Cc2coc3ccc(O)cc3c2=O)C(=O)N1 the results were Tau fibril ThT inconclusive, Tau fluor counter -14%, Tau FP inhib -8%, FBPA coupling cs 7 and Sfp inh 13µM*.
O=C1NC(=O)C(=Cc2cn(CCOc3ccc4c(c3)OCO4)c3ccccc23)C(=O)N1 was read as Tau fibril ThT inconclusive, Tau fluor counter -23%, Tau FP inhib -14%, FBPA coupling cs -1 and Sfp inh -14%.
Screening Cc1cc(C)cc(N2C(=O)NC(=O)/C(=C/c3cccn3-c3ccc(Cl)cc3)C2=O)c1 returned Tau fibril ThT inconclusive, Tau fluor counter -23%, Tau FP inhib -2%, FBPA coupling cs -4 and Sfp inh 50µM*.
For COC(=O)C1C=C2c3cccc4[nH]cc(c34)CC2N(C)C1 (centres undefined) the results were Tau fibril ThT 18µM*, Tau fluor counter inconclusive, Tau FP inhib inconclusive, FBPA coupling cs -34* and Sfp inh inconclusive.
O[N+]1=CC=CCC1=S.On1ccccc1=S.[Zn] was read as Tau fibril ThT inconclusive, Tau fluor counter -23%, Tau FP inhib inconclusive, FBPA coupling cs -42* and Sfp inh -100%.
Screening C[C@@H]1C[C@H](C)C[C@H](C)[C@@H](O)CC(=O)O[C@H]([C@H]2CCC[C@H]2C(=O)O)C/C=C/C=C(/C#N)[C@H](O)[C@@H](C)C1 returned FBPA coupling cs -2 and Sfp inh 5%.
Screening O=c1oc(Cl)c(Cl)c2ccccc12 returned Tau fibril ThT 11µM*, Tau fluor counter -19%, Tau FP inhib inconclusive and Sfp inh 35µM*.
For CC(=O)CC(c1ccccc1)c1c(O)c2cccc(O)c2oc1=O (centres undefined) the results were FBPA coupling cs 13 and Sfp inh -8%.
Screening CCOP(=O)(OCC)C(NC(=O)c1cccc(C)c1)C(Cl)(Cl)Cl (centres undefined) returned Tau fibril ThT 6%, Tau fluor counter 11%, Tau FP inhib 10%, FBPA coupling cs -3 and Sfp inh 8%.
Screening COP(=O)(CC(=O)O)c1ccccc1 (centres undefined) returned Tau fibril ThT -4%, Tau fluor counter -6%, Tau FP inhib -15%, FBPA coupling cs 3 and Sfp inh -13%.
COc1cc2[nH]c(=O)n(Cc3ccc(C(=O)N4CCN(c5ccc(Cl)cc5)CC4)cc3)c(=O)c2cc1OC was read as Tau fibril ThT -11%, Tau fluor counter inconclusive and Tau FP inhib inconclusive.
`CN1C(=O)/C(=C\c2ccc(N3CCCCCC3)cc2)C(=O)NC1=S` gave Tau fibril ThT inconclusive, Tau fluor counter -14%, Tau FP inhib 1%, FBPA coupling cs 2 and Sfp inh inconclusive.
COc1ccc(CC2C(=O)NC(=O)N(c3ccccc3)C2=O)c(OC)c1 (centres undefined) was read as Tau fibril ThT inconclusive, Tau fluor counter -2%, Tau FP inhib 0%, FBPA coupling cs -1 and Sfp inh 89µM*.
For C[N+]1=C(/C=C/Nc2ccccc2)C(C)(C)c2ccccc21 the results were Tau fibril ThT -2%, Tau fluor counter -8%, Tau FP inhib -3%, FBPA coupling cs 9 and Sfp inh inconclusive.
For Nc1ccc(C2(c3ccc(N)cc3)c3ccccc3-c3ccccc32)cc1 the results were Tau fibril ThT inconclusive, Tau fluor counter 14µM*[quencher], Tau FP inhib inconclusive, FBPA coupling cs 10 and Sfp inh 1%.
CCN1C(=O)N(CC)C(=O)C2(Cc3ccccc3N3CCN(c4ccccc4)CC32)C1=O (centres undefined) was read as Tau fibril ThT inconclusive, Tau fluor counter -7%, Tau FP inhib -12%, FBPA coupling cs -18 and Sfp inh 71µM*.

High-throughput results as filed in PubChem BioAssay.
